Compound activity deposited in PubChem BioAssay by National Center for Advancing Translational Sciences (NCATS).
Compounds with a hit are over-represented: about 3% of the library has one in this group of screens.
PTAP TSG101 blk – blocks PTAP/TSG101 interaction to inhibit HIV-1 budding; 340,000 tested, under 10 active; Fluorescence polarization, FITC-PTAP peptide / Tsg101 binding; Potency, µM (top dose mostly 115 µM), without a hit: top-dose activity change, negative = inhibition, hits mostly inhibitors; AID 493005; Q99816; active means well fitted inhibition curve with a large enough effect in the main read-out, with a control signal flat, not every such curve was filed as active; inconclusive means small, poorly fitted or top-dose-only effect, or effect the other way, or a change in a side signal; inactive means no such curve, though single readings can be large or run the other way; further: % of control where 0% means no effect
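Fluorescence polarization binding of Tsg101 binding domain (10 uM final) to FITC-labeled PTAP peptide (50 nM final) in HEPES pH 7.5 buffer with NaCl, Tween 20, EDTA, TCEP. Compounds added before peptide; binding 20 min at RT.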
GCN5L2 inh – GCN5L2 (KAT2A) acetyltransferase inhibition; Q92830; GCN5L2 HAT assay, ThioGlo1 CoA-SH fluorescence; Potency, µM (series often up to 58.9 µM), for inactives: top-dose activity change, negative = inhibition, actives largely listed as inhibitors; 390,000 compounds, 0.21% hits; further: on the % scale 0 is the no-effect control and ±100 the full control effect
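Fluorescence readout, Ex340nm/Em540nm: ThioGlo1 (50uM final) reacts with free CoA thiol released as 20nM GCN5L2 acetylates H3(1-25) peptide (75uM) using acetyl-CoA (70uM). Compound and enzyme sat 15 min beforehand; 20 min room-temperature reaction.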
VDR inhibitor – blocks the human vitamin D receptor. VDR-SRC2-3 peptide fluorescence polarization, 2 h. Potency, µM, for inactives: max response, negative = inhibition, actives largely listed as inhibitors. 400,000 compounds, 0.93% hits; further: on the % scale 0 is the no-effect control and ±100 the full control effect
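Reagent solutions, kept cold and dark, are dispensed first; compounds are then pinned in at 23 nl, plates briefly spun, and incubated 2 h at ambient temperature. Inhibition of VDR–SRC2-3 peptide binding is read by fluorescence polarization.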
USP1-UAF1 inh – inhibitors of human USP1/UAF1 deubiquitinase; O94782; recombinant USP1/UAF1, Ub-Rhodamine cleavage fluorescence; Potency, µM (top dose mostly 57.1 µM), inactives show at the top dose activity change, negative = inhibition, usual class: inhibitors; 390,000 compounds, 0.23% hits; further: on the % scale 0 is the no-effect control and ±100 the full control effect; nearly all actives have a fitted effect of over 60% in size
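In this screen, compounds sit with the deubiquitinase complex (1nM) for 15 min at room temperature before Ub-Rho is added at 150nM final. Fluorescence rise is then followed for 6 reads every 60 seconds.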
PLK1 PBD inh – inhibitors of human PLK1 polo-box domain binding. AID 720504. Plk1 PBD binding of FITC phosphopeptide, fluorescence polarization. 360,000 compounds, 2.8% hits. P53350. Potency, µM, inactives show max response, negative = inhibition, hits mostly inhibitors; further: series mostly up to about 57 µM; on the % scale 0 is the no-effect control and ±100 the full control effect; nearly all actives have a fitted effect of over 65% in size
Target sequence (P53350 whole entry, looked up, the tested form may be a part): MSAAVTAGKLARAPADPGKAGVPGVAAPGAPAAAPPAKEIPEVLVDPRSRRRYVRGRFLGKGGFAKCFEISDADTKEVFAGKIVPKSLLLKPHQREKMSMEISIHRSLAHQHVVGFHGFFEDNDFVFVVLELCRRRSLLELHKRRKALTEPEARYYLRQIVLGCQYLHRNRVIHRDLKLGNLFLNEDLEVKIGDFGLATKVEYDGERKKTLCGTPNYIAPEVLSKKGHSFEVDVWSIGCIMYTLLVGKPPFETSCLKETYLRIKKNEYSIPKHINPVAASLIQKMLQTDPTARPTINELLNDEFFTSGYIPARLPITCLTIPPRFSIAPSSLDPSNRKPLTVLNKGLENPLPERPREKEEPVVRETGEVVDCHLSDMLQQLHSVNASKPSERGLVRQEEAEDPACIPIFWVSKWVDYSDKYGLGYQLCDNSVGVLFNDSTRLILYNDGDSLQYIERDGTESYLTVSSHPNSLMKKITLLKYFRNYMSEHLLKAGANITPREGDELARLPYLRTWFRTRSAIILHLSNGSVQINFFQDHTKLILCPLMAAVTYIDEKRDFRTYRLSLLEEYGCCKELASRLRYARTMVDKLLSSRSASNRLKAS
Starred values were filed as active, the others as inactive; ? = inconclusive; . = no result given. Unless noted, the call rests on the fitted dose curve; in most records, active means well fitted curve in the direction sought with a large enough effect; inconclusive means small, poorly fitted or top-dose-only effect, or another doubt; inactive means no such curve, though single readings can be large; an effect the other way counts as inactive or inconclusive. Potency means the concentration at half of the fitted maximal effect.

SMILES	PTAP TSG101 blk	GCN5L2 inh	VDR inhibitor	USP1-UAF1 inh	PLK1 PBD inh
O=C(Nc1nonc1-c1ccc(Br)cc1)c1ccco1	.	-1%	9%	-21%	.
Fc1ccc(SCCc2ccncc2)cc1	-4%	?	?	-11%	24µM*
C/C(=N/NC(=O)CNC(=O)c1cccs1)c1ccco1	-1%	-2%	1%	-7%	3%
O=C1C(=O)c2ccccc2C([O-])=C1[n+]1ccccc1	-6%	2%	-15%	?	1%
CC(=O)c1cc(F)ccc1OCC(=O)Nc1ccc2c(c1)OCO2	0%	2%	-26%	-20%	-6%
O=C(CNS(=O)(=O)c1ccc(C(=O)N2CCCCC2)cc1)N1CCCCC1	-2%	2%	-10%	-13%	30µM*
CC(C)CC(=O)Nc1nnc(CCc2ccccc2)s1	-2%	-6%	-7%	-19%	4%
Cc1ccccc1C(=O)Nc1nc(=S)ss1	-6%	?	?	-10%	11µM*
Nc1c(-c2ccccc2)c(CSc2nc3ccccc3[nH]2)nn1-c1ccc(C(=O)O)cc1	-2%	-5%	?	-14%	15µM*
Cc1nn(-c2ccc(Cl)cc2)c(=O)c2ccccc12	-5%	-18%	4%	-16%	-8%
COc1cc(/C=C(/C#N)C(=O)NCc2ccccc2)cc(OC)c1OC	-3%	0%	-22%	-4%	-4%
CCC(=O)N1N=C(c2cccs2)CC1c1ccc(C)cc1 (stereo unspecified)	-2%	-5%	-4%	-5%	27µM*
CC1=NN(c2ccc(Cl)cc2)C(=O)C1C(c1cccc(O)c1)c1c(C)[nH]n(-c2ccc(Cl)cc2)c1=O (stereo unspecified)	-3%	-26%	79µM*	-11%	5.3µM*
CCOC(=O)c1c(N2C(=O)Nc3ccccc3N2O)n[nH]c1-c1cccc(Cl)c1	1%	-1%	-13%	-27%	-10%
O=C(CCCN1C(=O)/C(=C\c2ccccc2)SC1=S)Nc1ccc(O)cc1C(=O)O	4%	-4%	-22%	-27%	-16%
O=C(/C=C/Sc1ccc(C(F)(F)F)cn1)c1ccccc1	-2%	-9%	79µM*	-14%	-16%
COc1ccccc1NS(=O)(=O)c1ccc(O)cc1	-4%	2%	-17%	-9%	3.4µM*
O=[N+]([O-])c1cccc(-c2nc(-c3ccncc3)no2)c1	-3%	-2%	15%	-4%	4%
CCCC1CCc2c(sc(N)c2C(N)=O)C1 (stereo unspecified)	1%	-2%	?	-23%	27µM*
CN(C)S(=O)(=O)c1cccc(C(=O)OCC(=O)Nc2ccccc2OC(F)F)c1	-5%	3%	?	-6%	27µM*
O=C(NCCN1CCOCC1)c1ccc2c(c1)N(Cc1ccccc1)CCS2	-2%	-14%	?	-4%	27µM*
C/[N+]([O-])=C/c1c(OCc2ccccc2)ccc2ccccc12	0%	-11%	-12%	1%	-11%
Cc1ccc(C)c(Cn2c(=O)n(CCCC(=O)NCc3ccco3)c(=O)c3sccc32)c1	0%	0%	12%	-16%	30µM*
COc1cccc(Cn2c(=O)n(-c3cc(C)cc(C)c3)c(=O)c3oc4ccccc4c32)c1	.	-11%	6%	19%	.
Cc1ccc(CNC(=O)CCS(=O)(=O)c2ccc3c(c2)NC(=O)CO3)cc1	1%	0%	-15%	-10%	27µM*
SMILES	PTAP TSG101 blk	GCN5L2 inh	VDR inhibitor	USP1-UAF1 inh	PLK1 PBD inh
Cc1cccc(C)c1NC(=O)CCCCCNS(=O)(=O)c1ccccc1	-1%	-5%	-6%	-11%	24µM*
Cc1cccc(C(=O)Nc2scc(-c3ccc(Br)cc3)c2C(=O)O)c1	-2%	.	-5%	-6%	30µM*
CC1(CCc2ccc3c(c2)OCO3)NC(=O)c2ccccc2N1 (stereo unspecified)	-4%	-7%	?	-20%	8.4µM*
Cc1cccc(-c2nsc(SCC(=O)c3ccc(Cl)cc3)n2)c1	-1%	-1%	-10%	-2%	17µM*
O=C(O)C1CCCCC1C(=O)NCc1ccc(Cl)c(Cl)c1 (stereo unspecified)	-5%	-2%	-5%	-24%	30µM*
CSc1ccc(-c2sc(Nc3ccccc3)n[n+]2-c2ccc(F)cc2)cc1	-7%	-1%	-16%	-23%	30µM*
Cc1ccc(-n2c(-c3ccccc3)c[nH]c2=S)cc1	-3%	-10%	?	-14%	?
CCOc1ccc(C(=S)N2CCCC2)cc1OC	-2%	-1%	8%	0%	-7%
Cc1cccc(Nc2n[nH]c(=S)s2)c1C	-5%	22µM*	-78%	0%	30µM*
COc1ccc(C(C(=O)NCC2CCCO2)N(C(=O)c2snc(C(N)=O)c2N)c2ccc(C)cc2)cc1OC (stereo unspecified)	-3%	-7%	-9%	-11%	3%
Cc1c(Cl)sn(-c2ccc(Cl)cc2)c1=O	0%	10µM*	45µM*	-3%	2.7µM*
CC(C)CCNC(=O)C1CCC(CNc2c(N3CCCC3)c(=O)c2=O)CC1 (stereo unspecified)	-6%	2%	-3%	-11%	1%
CC(C)c1ccc(S(=O)(=O)/N=C2/C=C(Sc3ncn[nH]3)C(=O)c3ccccc32)cc1	-5%	?	10µM*	1.8µM*	1.5µM*
COc1ccc(NC(=O)c2cc3ccccc3o2)cc1OC	-1%	-16%	?	-24%	24µM*
Cc1ccc(C(=O)CSc2cc(C)nc(SCC(=O)c3ccccc3)n2)cc1	1%	-8%	-9%	-13%	-2%
CS(=O)(=O)N(CC(=O)Nc1ccc(F)cc1F)C1CCCCC1	0%	-22%	-14%	-21%	-7%
Cc1ccc(CNC(=O)CN(C)S(=O)(=O)c2ccc(Br)s2)cc1	.	-1%	-20%	-17%	.
CN(C1CCCCC1)S(=O)(=O)c1cccc(C#N)c1	-6%	-8%	-6%	-5%	24µM*
CCOC(=O)c1c(S(=O)(=O)N2CCC(C(=O)Nc3ccc(F)cc3F)CC2)c(C)n(C)c1C	.	2%	8%	-19%	.
CCOc1nc(NC(=O)NS(=O)(=O)Oc2cccc(F)c2)nc(-c2ccccc2)n1	.	-1%	2%	-28%	.
CCOC(=O)c1c(NC(=O)c2cc(-c3ccccc3OC)on2)sc(C)c1C	.	-10%	79µM*	-1%	.
Cc1ccc(CNC(=O)Cc2nc3nc(C)cc(C)n3n2)cc1	0%	3%	-2%	-14%	0%
O=C(CSC1=Nc2ccccc2C2=NC(Cc3ccccc3)C(=O)N12)Nc1cccc(Cl)c1 (stereo unspecified)	.	-10%	4%	-28%	.
COc1cc(OC)c(NS(=O)(=O)c2ccc3c(c2)NC(=O)CO3)cc1Cl	-2%	-8%	?	-24%	6.7µM*
Cc1cc(Br)cn2c(Cc3ccsc3)c(-c3ccco3)nc12	.	.	.	.	24µM*
C#CCOCCOCCOCCNc1nc(N2CCOCC2)nc(N2CCN(C(=O)[C@H](Cc3cc4ccccc4[nH]3)n3cc([C@@H](N)Cc4ccc(O)cc4)nn3)CC2)n1	-4%	-3%	-19%	21%	27µM*
Cc1ccc(S(=O)(=O)/N=C2/NC(=O)/C(=C/c3cc([N+](=O)[O-])ccc3O)S2)cc1	28%	-6%	?	28µM*	4%
